# Results taken from PubChem BioAssay (EPA / NIEHS).
# Active and inactive are the calls of the source. Rule for the calls: active = hit-call score of the fitted dose curve at least 0.9, where 1 is the maximum; inactive = score below 0.9.
# How the values were obtained:
# [1] = ATG_CRE_CIS: Attagene CIS-FACTORIAL HepG2 Assay for human cAMP Responsive Element (CRE) binding protein 3 (AID 2282926); details: HepG2 CRE cis-reporter, Attagene multiplexed mRNA; actives raise or lower the signal
# Procedure, shortened: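 Readout: fluorescently labelled reporter transcripts resolved by capillary electrophoresis after RT-PCR, taken 24 h post-dosing in transfected HepG2. Endogenous transcription factor activity drives each cis-element reporter; gain or loss of signal fitted relative to DMSO control.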
# [2] = biological target: CCAAT/enhancer-binding protein beta (Homo sapiens) (UniProt P17676); assay: ATG_C_EBP_CIS: Attagene CIS-FACTORIAL HepG2 Assay for human CCAAT/Enhancer Binding Protein (C/EBP) beta (AID 2282927); details: HepG2 Attagene cis-factorial transcription factor reporter; actives raise or lower the signal
# CCAAT/enhancer-binding protein beta (Homo sapiens), sequence (P17676 whole entry, looked up): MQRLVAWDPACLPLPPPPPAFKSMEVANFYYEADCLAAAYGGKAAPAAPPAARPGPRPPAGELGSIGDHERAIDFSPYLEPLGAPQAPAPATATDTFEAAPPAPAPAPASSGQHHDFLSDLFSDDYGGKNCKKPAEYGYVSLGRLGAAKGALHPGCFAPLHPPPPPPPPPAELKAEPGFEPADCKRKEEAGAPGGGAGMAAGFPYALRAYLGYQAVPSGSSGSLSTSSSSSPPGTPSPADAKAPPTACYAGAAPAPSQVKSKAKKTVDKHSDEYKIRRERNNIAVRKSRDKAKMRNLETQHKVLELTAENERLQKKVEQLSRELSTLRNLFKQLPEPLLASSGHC
# Procedure, shortened: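 HepG2, transient MRTU transfection, 24 h treatment. RT-PCR plus CE fluorescence; DMSO negative control, bidirectional fit.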
# [3] = ATG_CMV_CIS: Attagene CIS-FACTORIAL HepG2 Assay for human CMV (Internal Marker) (AID 2282928); details: HepG2 CMV promoter reporter, transcription factor profiling; actives raise or lower the signal;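 note: endpoint acts as a background internal control marker rather than a target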
# Procedure, shortened: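 Reporter transcripts from transfected HepG2 cells are isolated after 24 h of chemical dosing, reverse-transcribed and amplified. Fragments labeled with 6-FAM are cut with HpaI and quantified by capillary electrophoresis; DMSO defines baseline.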
# [4] = ATG_DR4_LXR_CIS: Attagene CIS-FACTORIAL HepG2 Assay for human Liver X Receptor (LXR), DR4 submotif (AID 2282929); details: HepG2 Attagene DR4 cis-reporter, mRNA transcription; actives raise or lower the signal
# Procedure, shortened: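 Transiently transfected HepG2 liver cells; cis-regulated reporters; 24 h dosing. RT-PCR plus CE read-out of reporter mRNA. DMSO baseline, bidirectional curve fitting.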
# [5] = biological target: Aryl hydrocarbon receptor (Homo sapiens) (UniProt P35869); assay: ATG_Ahr_CIS: Attagene CIS-FACTORIAL HepG2 Assay for human Aryl Hydrocarbon Receptor (Ahr) (AID 2282930); details: HepG2 AhR cis-factorial reporter transcription; actives raise or lower the signal
# Aryl hydrocarbon receptor (Homo sapiens), sequence (P35869 whole entry, looked up): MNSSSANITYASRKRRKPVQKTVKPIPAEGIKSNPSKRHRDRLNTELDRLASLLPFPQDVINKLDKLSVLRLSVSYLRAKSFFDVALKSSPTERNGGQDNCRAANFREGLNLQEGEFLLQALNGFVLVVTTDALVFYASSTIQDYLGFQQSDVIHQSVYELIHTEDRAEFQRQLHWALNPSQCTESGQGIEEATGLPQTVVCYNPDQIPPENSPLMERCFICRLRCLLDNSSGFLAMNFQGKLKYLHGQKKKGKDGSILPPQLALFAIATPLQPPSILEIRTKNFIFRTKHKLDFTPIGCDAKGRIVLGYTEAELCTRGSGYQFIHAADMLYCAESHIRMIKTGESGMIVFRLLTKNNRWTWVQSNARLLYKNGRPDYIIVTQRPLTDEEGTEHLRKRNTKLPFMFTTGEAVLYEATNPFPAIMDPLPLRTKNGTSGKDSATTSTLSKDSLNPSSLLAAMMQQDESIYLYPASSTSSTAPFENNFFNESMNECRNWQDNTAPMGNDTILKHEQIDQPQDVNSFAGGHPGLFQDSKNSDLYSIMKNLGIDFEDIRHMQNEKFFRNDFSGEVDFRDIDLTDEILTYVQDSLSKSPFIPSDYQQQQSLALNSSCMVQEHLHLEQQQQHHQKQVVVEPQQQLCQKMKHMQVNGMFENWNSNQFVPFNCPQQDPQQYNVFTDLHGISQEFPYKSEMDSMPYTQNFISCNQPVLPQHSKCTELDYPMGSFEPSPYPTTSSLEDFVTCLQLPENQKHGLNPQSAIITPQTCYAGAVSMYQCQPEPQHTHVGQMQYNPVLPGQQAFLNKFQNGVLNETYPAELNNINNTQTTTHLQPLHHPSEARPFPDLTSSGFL
# Procedure, shortened: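 Endogenous factor activity is tracked through cis-promoter reporter units transfected into HepG2 cells. Transcript levels at 24 h are read by fluorescent RT-PCR and capillary electrophoresis, with activity in either direction scored relative to DMSO.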
# [6] = ATG_AP_1_CIS: Attagene CIS-FACTORIAL HepG2 Assay for human Activator Protein 1 (AP-1) (AID 2282931); details: HepG2 Attagene cis-factorial AP-1 reporter mRNA; actives raise or lower the signal
# Procedure, shortened: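 We transfected HepG2 cells transiently with a set of cis-regulated reporter transcription units, dosed them for 24 h, and quantified reporter mRNA via RT-PCR and capillary electrophoresis, scoring gain or loss of signal relative to DMSO.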
# [7] = ATG_AP_2_CIS: Attagene CIS-FACTORIAL HepG2 Assay for human Activator Protein 2 (AP-2) (AID 2282932); details: HepG2 AP-2 cis-reporter, Attagene transcription factor profiling; actives raise or lower the signal
# Procedure, shortened: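 Liver-derived HepG2 line, cis-reporter system measuring endogenous factors; 24 h dosing; reporter mRNA detected by fluorescent RT-PCR and capillary electrophoresis.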
# [8] = ATG_BRE_CIS: Attagene CIS-FACTORIAL HepG2 Assay for human Bone Morphogenetic Protein (BMP) Response Element (BRE) (AID 2282933); details: HepG2 BMP response element reporter, Attagene transcription factor profiling; actives raise or lower the signal
# Procedure, shortened: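 Read-out: reporter mRNA induction quantified by RT-PCR and capillary electrophoresis after 24 h chemical exposure of transfected HepG2 cells. Endogenous factor activity on the BMP response element; gain or loss fitted against DMSO baseline.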
# [9] = biological target: Transcription factor E2F1 (Homo sapiens) (UniProt Q01094); assay: ATG_E2F_CIS: Attagene CIS-FACTORIAL HepG2 Assay for human E2F Transcription Factor 1 (AID 2282935); details: HepG2 Attagene cis-reporter, E2F reporter RNA transcripts; actives raise or lower the signal
# Transcription factor E2F1 (Homo sapiens), sequence (Q01094 whole entry, looked up): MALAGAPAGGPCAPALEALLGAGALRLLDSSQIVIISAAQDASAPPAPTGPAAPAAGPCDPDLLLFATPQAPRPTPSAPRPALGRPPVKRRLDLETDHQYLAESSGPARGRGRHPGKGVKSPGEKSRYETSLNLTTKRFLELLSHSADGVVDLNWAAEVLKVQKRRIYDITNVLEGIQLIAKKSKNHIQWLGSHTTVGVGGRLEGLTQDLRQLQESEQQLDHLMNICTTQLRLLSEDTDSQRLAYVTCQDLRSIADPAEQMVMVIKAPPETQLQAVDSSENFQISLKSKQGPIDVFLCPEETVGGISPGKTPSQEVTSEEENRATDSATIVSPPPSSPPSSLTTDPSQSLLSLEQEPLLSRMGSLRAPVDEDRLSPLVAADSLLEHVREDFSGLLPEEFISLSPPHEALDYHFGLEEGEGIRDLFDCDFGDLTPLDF
# Procedure, shortened: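 Liver-derived HepG2 cells expressing transfected promoter-driven reporter units received test chemical for 24 hours. Signal gains or losses were fitted bidirectionally against DMSO.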
# [10] = ATG_E_Box_CIS: Attagene CIS-FACTORIAL HepG2 Assay for human Enhancer Box (E-box) (AID 2282936); details: HepG2 E-box cis-reporter transcription, actives raise or lower the signal
# Procedure, shortened: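 In this cell-based setup, HepG2 cells bearing transfected promoter-driven reporter units were exposed to chemicals for 24 h; reporter transcripts were amplified, 6-FAM-labelled, cut with HpaI and sized by capillary electrophoresis.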
# [11] = ATG_M_61_CIS: Attagene CIS-FACTORIAL HepG2 Assay for M61 Transcription Factor (Internal Marker) (AID 2282937); details: HepG2 Attagene CIS-FACTORIAL M61 internal marker reporter; actives raise or lower the signal
# Procedure, shortened: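 Multiplexed reporter mRNA assay, HepG2 human hepatoma cells, 24 h treatment. Signal: FAM-labelled, HpaI-digested RT-PCR fragments by CE. Fit: bidirectional, baseline DMSO.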
# [12] = ATG_EGR_CIS: Attagene CIS-FACTORIAL HepG2 Assay for human Early Growth Response 1 (EGR1) (AID 2282938); details: HepG2 Attagene CIS-FACTORIAL EGR reporter mRNA; actives raise or lower the signal
# Procedure, shortened: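 Multiplexed cis-reporter system in human hepatoma HepG2 cells, transiently transfected. Cells are dosed for 24 h; reporter transcripts are amplified, fluorescently tagged and sized by capillary electrophoresis, with DMSO as negative control.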
# [13] = ATG_M_19_CIS: Attagene CIS-FACTORIAL HepG2 Assay for M19 Transcription Factor (Internal Marker) (AID 2282939); details: HepG2 Attagene CIS-FACTORIAL M19 internal marker reporter; actives raise or lower the signal
# Procedure, shortened: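 Readout: fluorescent reporter-transcript fragments by capillary electrophoresis after RT-PCR. Human HepG2 liver cells carried transfected MRTU constructs reporting endogenous transcription-factor activity; exposure 24 h. Gain or loss of signal fitted relative to DMSO.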
# [14] = ATG_Ets_CIS: Attagene CIS-FACTORIAL HepG2 Assay for human Erythroblast Transformation Specific (ETS) (AID 2282941); details: HepG2 ETS cis-reporter transcription, actives raise or lower the signal
# Procedure, shortened: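 Bidirectional fit versus DMSO of reporter mRNA signal, detected by RT-PCR and capillary electrophoresis in HepG2 cells transiently transfected with cis-element reporters and dosed 24 h.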
# [15] = biological target: Hepatocyte nuclear factor 3-beta (Homo sapiens) (UniProt Q9Y261); assay: ATG_FoxA2_CIS: Attagene CIS-FACTORIAL HepG2 Assay for human Forkhead box A2 (FOXA2) (AID 2282942); details: HepG2 cis-reporter transcription factor activity, 24 h; actives raise or lower the signal
# Hepatocyte nuclear factor 3-beta (Homo sapiens), sequence (Q9Y261 whole entry, looked up): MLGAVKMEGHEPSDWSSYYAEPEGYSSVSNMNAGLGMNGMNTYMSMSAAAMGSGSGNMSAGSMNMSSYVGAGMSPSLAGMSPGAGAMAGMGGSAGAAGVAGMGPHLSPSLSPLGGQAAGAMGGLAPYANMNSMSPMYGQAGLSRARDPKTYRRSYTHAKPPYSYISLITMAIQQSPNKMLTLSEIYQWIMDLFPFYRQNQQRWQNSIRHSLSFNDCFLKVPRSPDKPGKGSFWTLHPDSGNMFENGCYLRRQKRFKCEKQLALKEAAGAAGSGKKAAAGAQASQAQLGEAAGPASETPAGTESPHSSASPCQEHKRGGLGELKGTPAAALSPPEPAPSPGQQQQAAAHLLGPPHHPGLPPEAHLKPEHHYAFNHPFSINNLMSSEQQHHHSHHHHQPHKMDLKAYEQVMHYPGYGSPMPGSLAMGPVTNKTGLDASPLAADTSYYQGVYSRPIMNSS
# Procedure, shortened: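 Multiplexed cis-element reporter assay in transiently transfected HepG2. Twenty-four hours post-dosing, RNA was reverse-transcribed, amplified, FAM-labelled, HpaI-digested and separated by CE. Activity gain or loss relative to DMSO.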
# [16] = ATG_GATA_CIS: Attagene CIS-FACTORIAL HepG2 Assay for human GATA Binding Protein (AID 2282944); details: HepG2 GATA cis-element reporter, Attagene multiplex mRNA; actives raise or lower the signal
# Procedure, shortened: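 Read-out: fluorescent reporter mRNA fragments resolved by capillary electrophoresis after RT-PCR. Human liver HepG2 cells carried transiently transfected cis-regulated reporter constructs; chemicals incubated 24 h; gain or loss of signal fitted relative to DMSO.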
# [17] = ATG_GLI_CIS: Attagene CIS-FACTORIAL HepG2 Assay for human Zinc Finger Protein GLI1 (AID 2282945); details: HepG2, Attagene cis-factorial reporter mRNA, GLI element; actives raise or lower the signal
# Procedure, shortened: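 Transiently transfected HepG2 cells report endogenous transcription factor activity via cis-element-driven reporter units. After 24 h compound exposure, reporter mRNA was measured by RT-PCR with capillary electrophoresis; bidirectional fitting against DMSO baseline.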
# [18] = ATG_ERE_CIS: Attagene CIS-FACTORIAL HepG2 Assay for Estrogen Response Element (ERE) (AID 2282940); details: HepG2 ERE cis-reporter, Attagene RNA transcript; actives raise or lower the signal
# Procedure, shortened: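 Readout: reporter mRNA induction by RT-PCR, FAM-labelled primer extension, HpaI digestion and capillary electrophoresis, 24 h after dosing transfected HepG2 cells. Endogenous transcription factors act on cis-element-regulated reporters. Gain or loss fitted against DMSO.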
# [19] = ATG_FoxO_CIS: Attagene CIS-FACTORIAL HepG2 Assay for human Forkhead box O (FoxO) (AID 2282943); details: HepG2 Attagene cis-reporter, FoxO element, mRNA; actives raise or lower the signal
# Procedure, shortened: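 Transfected HepG2 reporter cells exposed to test chemical for 24 h; reporter RNA measured by reverse transcription, PCR and fluorescent capillary electrophoresis; curves fitted for increases and decreases against DMSO.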
# [20] = biological target: Retinoic acid receptor alpha (Homo sapiens) (UniProt P10276); assay: ATG_DR5_RAR_CIS: Attagene CIS-FACTORIAL HepG2 Assay for human Retinoic Acid Receptor Alpha (RARE), DR5 submotif (AID 2282934); details: HepG2 Attagene cis-factorial RARE DR5 reporter, mRNA; actives raise or lower the signal
# Retinoic acid receptor alpha (Homo sapiens), sequence (P10276 whole entry, looked up): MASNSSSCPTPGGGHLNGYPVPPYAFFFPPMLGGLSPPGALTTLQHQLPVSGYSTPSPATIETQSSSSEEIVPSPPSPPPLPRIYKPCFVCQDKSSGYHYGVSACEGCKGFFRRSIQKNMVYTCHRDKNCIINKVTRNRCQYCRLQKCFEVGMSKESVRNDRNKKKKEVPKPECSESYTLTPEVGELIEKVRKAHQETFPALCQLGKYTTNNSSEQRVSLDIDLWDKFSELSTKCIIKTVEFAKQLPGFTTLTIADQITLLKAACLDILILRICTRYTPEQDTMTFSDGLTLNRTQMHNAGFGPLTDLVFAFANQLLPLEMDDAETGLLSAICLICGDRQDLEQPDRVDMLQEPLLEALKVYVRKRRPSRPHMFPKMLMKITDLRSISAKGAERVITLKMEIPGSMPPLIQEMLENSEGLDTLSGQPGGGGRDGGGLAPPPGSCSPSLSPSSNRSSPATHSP
# Procedure, shortened: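 After 24 h of chemical exposure, transiently transfected HepG2 cells were lysed for total RNA; the DR5-regulated reporter transcript was quantified via RT-PCR and capillary electrophoresis, with activity fitted bidirectionally against DMSO.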
smiles,measurement,setting,value
C[Si](O[Si](C)(C)C)O[Si](C)(C)C,outcome,[1],inactive
same,outcome,[2],inactive
same,outcome,[3],inactive
same,outcome,[4],inactive
same,AC50,[5],52.8 µM (active)
same,outcome,[6],inactive
same,outcome,[7],inactive
same,outcome,[8],inactive
same,outcome,[9],inactive
same,outcome,[10],inactive
same,outcome,[11],inactive
same,outcome,[12],inactive
same,outcome,[13],inactive
same,outcome,[14],inactive
same,outcome,[15],inactive
same,outcome,[16],inactive
same,outcome,[17],inactive
CCCCCCCCCCCCCCCC(=O)OC[C@H](O)[C@H]1OC(=O)C(O)=C1O,AC50,[1],29.3 µM (active)
same,AC50,[2],67.7 µM (active)
same,outcome,[3],inactive
same,AC50,[4],76.2 µM (active)
same,AC50,[5],78 µM (active)
same,outcome,[6],inactive
same,outcome,[7],inactive
same,AC50,[8],9.68 µM (active)
same,outcome,[9],inactive
same,outcome,[11],inactive
same,outcome,[12],inactive
same,outcome,[13],inactive
same,outcome,[18],inactive
same,outcome,[14],inactive
same,AC50,[15],159 µM (active)
same,outcome,[19],inactive
same,outcome,[17],inactive
CCCCCCCCCCCCCOS(=O)(=O)O,outcome,[1],inactive
same,outcome,[2],inactive
same,outcome,[3],inactive
same,outcome,[5],inactive
same,outcome,[6],inactive
same,outcome,[7],inactive
same,outcome,[8],inactive
same,outcome,[9],inactive
same,outcome,[10],inactive
same,outcome,[11],inactive
same,outcome,[12],inactive
same,outcome,[13],inactive
same,outcome,[14],inactive
same,outcome,[15],inactive
same,outcome,[19],inactive
same,outcome,[16],inactive
same,outcome,[17],inactive
COc1ccc(OC)c(OC)c1,outcome,[1],inactive
same,outcome,[2],inactive
same,outcome,[3],inactive
same,outcome,[5],inactive
same,outcome,[6],inactive
same,outcome,[7],inactive
same,outcome,[8],inactive
same,outcome,[9],inactive
same,outcome,[10],inactive
same,outcome,[11],inactive
same,outcome,[12],inactive
same,outcome,[13],inactive
same,outcome,[18],inactive
same,outcome,[14],inactive
same,outcome,[15],inactive
same,outcome,[19],inactive
same,outcome,[17],inactive
COc1ccc(Cl)cc1C,outcome,[1],inactive
same,outcome,[2],inactive
same,outcome,[3],inactive
same,AC50,[5],36.9 µM (active)
same,outcome,[6],inactive
same,outcome,[7],inactive
same,outcome,[8],inactive
same,outcome,[20],inactive
same,outcome,[9],inactive
same,outcome,[10],inactive
same,outcome,[11],inactive
same,outcome,[12],inactive
same,outcome,[13],inactive
same,outcome,[14],inactive
same,outcome,[15],inactive
same,outcome,[19],inactive
same,outcome,[16],inactive
same,outcome,[17],inactive
CC(CC(C)(C)C)CC(C)(C)CC(C)(C)C (centres undefined),outcome,[1],inactive
same,outcome,[2],inactive
same,outcome,[3],inactive
same,outcome,[5],inactive
same,outcome,[6],inactive
same,outcome,[7],inactive
same,outcome,[8],inactive
same,outcome,[9],inactive
same,outcome,[10],inactive
same,outcome,[11],inactive
same,outcome,[12],inactive
same,outcome,[13],inactive
same,outcome,[14],inactive
same,outcome,[15],inactive
same,outcome,[19],inactive
same,outcome,[16],inactive
same,outcome,[17],inactive
NCCOCCO,outcome,[1],inactive
same,outcome,[2],inactive
same,outcome,[3],inactive
same,outcome,[5],inactive
same,outcome,[6],inactive
same,outcome,[7],inactive
same,outcome,[8],inactive
same,outcome,[9],inactive
same,outcome,[10],inactive
same,outcome,[11],inactive
same,outcome,[12],inactive
same,outcome,[13],inactive
same,outcome,[18],inactive
same,outcome,[14],inactive
same,outcome,[15],inactive
same,outcome,[19],inactive
same,outcome,[16],inactive
same,outcome,[17],inactive
CCN(CC)CCOC(=O)c1ccc(N)cc1,outcome,[1],inactive
same,outcome,[2],inactive
same,outcome,[3],inactive
same,outcome,[5],inactive
same,outcome,[6],inactive
same,outcome,[7],inactive
same,outcome,[8],inactive
same,outcome,[20],inactive
same,outcome,[9],inactive
same,outcome,[10],inactive
same,outcome,[11],inactive
same,outcome,[12],inactive
same,outcome,[13],inactive
same,outcome,[14],inactive
same,outcome,[15],inactive
same,outcome,[19],inactive
same,outcome,[16],inactive
same,outcome,[17],inactive
